Data: PubChem BioAssay
For some assays here: Results with a measured potency or affinity are listed apart. The source made the active and inactive calls. Unless noted, the rule behind the calls is not given here.

What was measured:
[1] = antimalarial activity against Dd2 strain (AID 2302;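 active = growth inhibition above 50% at the single 2 µM test dose, taken to imply half-maximal potency below 2 µM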;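 note: 0% = DMSO untreated growth and 100% = chloroquine plus artemisinin killed control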); details: P. falciparum Dd2 in RBCs, LDH growth readout, 72 h; at 2 µM; hits give high values
[2] = HepG2 cytotoxicity, primary screen, cytotoxicity control for P. falciparum antimalarial project, cell-based, ATP luminescence (AID 2303;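 active = inhibition above 50%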;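 note: 0% = DMSO wells and 100% = digitonin-killed cells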); details: HepG2 viability, 24-48 h, at 10 µM, hits give high values
[3] = target: L-lactate dehydrogenase (Plasmodium falciparum (isolate CDC / Honduras)) (UniProt Q27743); test: PfLDH activity inhibition – cell lysate, 3D7 strain, counter-screen for P. falciparum growth inhibition project (AID 2304);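 note: 0% = vehicle and 100% = reference inhibitor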; details: P. falciparum 3D7 crude extract, LDH APAD/NBT absorbance; at 2 µM; hits give high values
[4] = inhibition of 3D7 malaria parasite growth – strain 3D7 (AID 2306);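 note: 0% = DMSO wells and 100% = chloroquine plus artemisinin control wells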; details: P. falciparum 3D7 erythrocytic growth, LDH absorbance, 72 h; at 2 µM; hits give high values
[5] = target: Calcium-dependent protein kinase 1 (Plasmodium falciparum (isolate 3D7)) (UniProt P62344); test: PfCDPK1 kinase inhibitors, biochemical, TCAMS library (AID 1159585; cut-off not given, nearly all actives have IC50 up to about 0.98 µM;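 note: inhibitors leave more ATP so luminescence rises with inhibition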); details: recombinant PfCDPK1, Kinase-Glo ATP depletion luminescence
[6] = target: Plasmodium falciparum protein kinase 6 (PK6, PF3D7_1337100) (UniProt Q8IDW1); test: PfPK6 kinase inhibitors, biochemical, TCAMS library (AID 1159586); details: recombinant PfPK6, Kinase-Glo ATP depletion luminescence
[7] = target: Protein kinase 7 (PK7), Plasmodium falciparum 3D7 (PF3D7_0213400) (UniProt Q7YTF7); test: inhibition of Plasmodium PK7 catalytic activity – biochemical, TCAMS antimalarial set, Kinase-Glo luminescence (AID 1159587); details: recombinant PfPK7, Kinase-Glo ATP depletion luminescence
[8] = target: Calcium-dependent protein kinase 4 (Plasmodium falciparum (isolate 3D7)) (UniProt Q8IBS5); test: PfCDPK4 kinase inhibitors, biochemical, TCAMS library (AID 1159588; cut-off not given, nearly all actives have IC50 up to about 0.91 µM); details: recombinant PfCDPK4, Kinase-Glo ATP depletion luminescence
Calcium-dependent protein kinase 4 (Plasmodium falciparum (isolate 3D7)), sequence (Q8IBS5 whole entry, looked up): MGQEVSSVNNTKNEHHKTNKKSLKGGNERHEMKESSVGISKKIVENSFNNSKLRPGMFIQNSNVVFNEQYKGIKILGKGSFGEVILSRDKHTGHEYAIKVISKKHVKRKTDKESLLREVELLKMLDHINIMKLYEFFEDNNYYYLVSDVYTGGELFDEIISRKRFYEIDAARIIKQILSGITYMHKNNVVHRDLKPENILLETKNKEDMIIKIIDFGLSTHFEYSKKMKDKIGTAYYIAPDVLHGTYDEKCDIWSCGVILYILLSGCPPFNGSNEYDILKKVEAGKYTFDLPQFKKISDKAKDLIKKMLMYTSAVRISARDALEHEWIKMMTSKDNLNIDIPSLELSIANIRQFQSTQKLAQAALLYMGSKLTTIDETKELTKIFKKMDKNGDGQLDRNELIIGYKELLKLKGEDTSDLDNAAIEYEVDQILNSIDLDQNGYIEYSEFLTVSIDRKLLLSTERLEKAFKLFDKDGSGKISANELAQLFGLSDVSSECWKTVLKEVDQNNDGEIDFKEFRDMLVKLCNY

L-lactate dehydrogenase (Plasmodium falciparum (isolate CDC / Honduras)), sequence (Q27743 whole entry, looked up): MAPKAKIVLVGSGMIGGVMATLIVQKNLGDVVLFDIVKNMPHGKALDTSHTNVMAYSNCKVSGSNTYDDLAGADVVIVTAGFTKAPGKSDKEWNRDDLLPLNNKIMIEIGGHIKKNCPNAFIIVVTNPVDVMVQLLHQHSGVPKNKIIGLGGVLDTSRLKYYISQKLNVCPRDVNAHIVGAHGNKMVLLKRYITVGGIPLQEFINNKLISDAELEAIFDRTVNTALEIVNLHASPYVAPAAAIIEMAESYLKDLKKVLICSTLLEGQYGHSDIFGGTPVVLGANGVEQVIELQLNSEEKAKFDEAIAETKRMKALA
Calcium-dependent protein kinase 1 (Plasmodium falciparum (isolate 3D7)), sequence (P62344 whole entry, looked up): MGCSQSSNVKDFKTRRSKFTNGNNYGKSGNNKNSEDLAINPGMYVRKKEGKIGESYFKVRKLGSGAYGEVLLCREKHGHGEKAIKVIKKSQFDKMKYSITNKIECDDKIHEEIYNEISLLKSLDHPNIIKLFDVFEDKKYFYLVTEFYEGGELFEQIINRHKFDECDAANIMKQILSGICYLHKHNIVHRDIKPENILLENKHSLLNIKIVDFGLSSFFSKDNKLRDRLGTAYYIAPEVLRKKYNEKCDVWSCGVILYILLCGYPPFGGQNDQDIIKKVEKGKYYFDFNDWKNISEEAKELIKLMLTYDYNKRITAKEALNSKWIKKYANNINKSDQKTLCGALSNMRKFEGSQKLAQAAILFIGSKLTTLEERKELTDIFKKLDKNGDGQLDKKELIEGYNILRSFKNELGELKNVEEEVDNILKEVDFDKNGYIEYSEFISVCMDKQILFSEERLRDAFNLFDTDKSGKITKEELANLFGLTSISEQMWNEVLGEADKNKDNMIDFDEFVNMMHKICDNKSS
Protein kinase 7 (PK7), Plasmodium falciparum 3D7 (PF3D7_0213400), sequence (Q7YTF7 1-343): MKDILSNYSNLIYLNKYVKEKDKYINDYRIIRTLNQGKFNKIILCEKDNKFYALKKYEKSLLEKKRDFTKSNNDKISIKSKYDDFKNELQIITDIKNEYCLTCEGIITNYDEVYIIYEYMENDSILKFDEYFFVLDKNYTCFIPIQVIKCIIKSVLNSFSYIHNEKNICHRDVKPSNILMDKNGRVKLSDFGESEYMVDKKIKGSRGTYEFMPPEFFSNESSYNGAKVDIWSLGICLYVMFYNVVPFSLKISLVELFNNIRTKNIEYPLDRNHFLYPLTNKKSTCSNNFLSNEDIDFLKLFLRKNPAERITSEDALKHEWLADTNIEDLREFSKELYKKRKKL
Plasmodium falciparum protein kinase 6 (PK6, PF3D7_1337100), sequence (Q8IDW1 1-305): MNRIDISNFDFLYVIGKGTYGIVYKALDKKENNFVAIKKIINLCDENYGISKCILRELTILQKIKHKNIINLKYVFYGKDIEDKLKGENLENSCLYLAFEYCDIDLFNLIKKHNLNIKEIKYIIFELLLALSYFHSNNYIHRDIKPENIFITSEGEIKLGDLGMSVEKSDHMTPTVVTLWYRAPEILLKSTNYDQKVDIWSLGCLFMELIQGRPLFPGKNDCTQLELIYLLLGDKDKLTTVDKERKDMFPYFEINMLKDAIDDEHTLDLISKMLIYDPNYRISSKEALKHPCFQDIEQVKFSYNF

Cn1c(=O)c2nc(-c3ccc(Cl)cc3)nnc2n(CCCC#N)c1=O
active: growth inhibition [1] 98% | growth inhibition [4] 99%
inactive: inhibition [2] 6% | inhibition [3] 6% | outcome [5] | outcome [6] | outcome [7] | outcome [8]

CN(C)c1ccc(CN2CCCCC(NC(=O)c3cc(-c4ccccc4Cl)cs3)C2)cc1 (stereo not given)
active: growth inhibition [4] 91%
inactive: growth inhibition [1] 14% | inhibition [2] 10% | inhibition [3] -3% | outcome [5] | outcome [6] | outcome [7] | outcome [8]

COc1ccc(C)cc1NC(=O)CSc1nc2cccnc2n1C1CCCCC1
active: growth inhibition [1] 78% | growth inhibition [4] 89%
inactive: inhibition [2] 14% | inhibition [3] -8% | outcome [5] | outcome [6] | outcome [7] | outcome [8]

CCOC(=O)NOC(C(=O)O)c1ccccc1 (stereo not given)
inactive: growth inhibition [1] 17% | inhibition [2] 4% | inhibition [3] -1% | outcome [5] | outcome [6] | outcome [7] | outcome [8]
active: growth inhibition [4] 99%

Oc1ccc(CCNc2nc(NCc3ccccc3-c3ccc(F)cc3)nc(N3CCNCC3)n2)cc1
inactive: growth inhibition [1] 24% | inhibition [2] 15% | inhibition [3] 0% | outcome [5] | outcome [6] | outcome [7] | outcome [8]
active: growth inhibition [4] 92%

COc1cc(NCCCNC(=O)c2cc3c(Cl)cc(Cl)cc3[nH]2)nc2ccccc12
inactive: inhibition [3] -1% | outcome [5] | outcome [6] | outcome [7] | outcome [8]
active: growth inhibition [1] 100% | inhibition [2] 96% | growth inhibition [4] 100%

CC(C)CNCc1ccc(-c2ccc(CN(CCCN3CCN(C)CC3)C(=O)/C=C/c3ccccc3)cc2)cc1
inactive: inhibition [3] 3% | outcome [5] | outcome [6] | outcome [7] | outcome [8]
active: growth inhibition [1] 93% | inhibition [2] 57% | growth inhibition [4] 99%

CCOc1ccc(-c2nonc2NC(=O)c2ccc(Cl)cc2)cc1OCC
inactive: growth inhibition [1] 47% | inhibition [2] 28% | inhibition [3] -2% | outcome [5] | outcome [6] | outcome [7] | outcome [8]
active: growth inhibition [4] 94%

Cc1nnsc1C(=O)Nc1cccc(-c2ccc(-c3nc4ccccc4[nH]3)s2)c1
active: inhibition [2] 55% | growth inhibition [4] 89%
inactive: growth inhibition [1] 13% | inhibition [3] -3% | outcome [5] | outcome [6] | outcome [7] | outcome [8]

CN1CCN(CCCN(Cc2cccc(-c3cccc(CNCCc4ccccc4)c3)c2)C(=O)Nc2ccccc2)CC1
inactive: inhibition [3] 0% | outcome [5] | outcome [6] | outcome [7] | outcome [8]
active: growth inhibition [1] 82% | inhibition [2] 92% | growth inhibition [4] 97%

O=C(Nc1ccc(OC2CCN(Cc3ccsc3)CC2)c(Cl)c1)c1ccc(F)cc1
inactive: inhibition [2] 31% | inhibition [3] 0% | outcome [5] | outcome [6] | outcome [7] | outcome [8]
active: growth inhibition [1] 83% | growth inhibition [4] 98%

N#Cc1ccc(CN2CCC(Oc3ccc(NC(=O)c4ccco4)cc3Cl)C2)cc1 (stereo not given)
inactive: inhibition [2] 13% | inhibition [3] -2% | outcome [5] | outcome [6] | outcome [7] | outcome [8]
active: growth inhibition [1] 95% | growth inhibition [4] 95%

C[C@@H]1CN(c2cnn(Cc3cccc(NC(=O)Nc4cccc(C(F)(F)F)c4)c3)c(=O)c2Cl)C[C@H](C)N1
active: growth inhibition [1] 74% | growth inhibition [4] 96%
inactive: inhibition [2] 19% | inhibition [3] -4% | outcome [5] | outcome [6] | outcome [7] | outcome [8]

O=S(=O)(NCCN1CCCC1)c1ccc(-c2cccc(CNCc3ccc(F)cc3)c2)cc1F
inactive: growth inhibition [1] 36% | inhibition [2] 43% | inhibition [3] -1% | outcome [5] | outcome [6] | outcome [7] | outcome [8]
active: growth inhibition [4] 97%

COc1cc2nc(NCCc3ccccc3)nc(NCc3ccc(C#N)cc3)c2cc1OC
active: growth inhibition [1] 100% | inhibition [2] 52% | growth inhibition [4] 100%
inactive: inhibition [3] 0% | outcome [5] | outcome [6] | outcome [7] | outcome [8]

CCOC(=O)CNC(=O)N(CCN(Cc1ccccc1)C(=O)NCC(=O)OCC)Cc1ccccc1
inactive: growth inhibition [1] -1% | inhibition [2] 9% | inhibition [3] 5% | outcome [5] | outcome [6] | outcome [7] | outcome [8]
active: growth inhibition [4] 98%

O=c1cc(NCCNCc2cccc(-c3ccccc3)c2)[nH]c2ccccc12
inactive: inhibition [2] -2% | inhibition [3] -6% | outcome [5] | outcome [6] | outcome [7] | outcome [8]
active: growth inhibition [1] 68% | growth inhibition [4] 93%

CCc1c[nH]c2c(N3CCCS3(=O)=O)cc(C(=O)N[C@@H](Cc3ccccc3)[C@H](O)CNC3CCCCC3)cc12
active: growth inhibition [1] 89% | growth inhibition [4] 99%
inactive: inhibition [2] 6% | inhibition [3] -7% | outcome [5] | outcome [6] | outcome [7] | outcome [8]

COc1cccc(Nc2c(C(N)=O)cnc3ccc(-c4ccccc4)cc23)c1
inactive: inhibition [2] 2% | inhibition [3] -2% | outcome [5] | outcome [6] | outcome [7] | outcome [8]
active: growth inhibition [1] 99% | growth inhibition [4] 98%

CN(C)CCCNCc1ccc(-c2ccc(C(F)(F)F)cc2)cc1
inactive: growth inhibition [1] 35% | inhibition [2] 30% | inhibition [3] -4% | outcome [5] | outcome [6] | outcome [7] | outcome [8]
active: growth inhibition [4] 96%

CN(C)c1ccc(CN2CCC(NC(=O)c3ccc(-c4ccccc4F)s3)CC2)cc1
inactive: growth inhibition [1] 27% | inhibition [2] 41% | inhibition [3] -3% | outcome [5] | outcome [6] | outcome [7] | outcome [8]
active: growth inhibition [4] 86%

N#Cc1ccc(CN2CCCN(c3ccc(NC(=O)c4ccc(F)cc4)cc3)CC2)cc1
active: growth inhibition [1] 61% | growth inhibition [4] 90%
inactive: inhibition [2] 12% | inhibition [3] -2% | outcome [5] | outcome [6] | outcome [7] | outcome [8]

O=C1OC(c2ccccc2)(c2ccccn2)CN1C1CCN(Cc2cccn2-c2ccc(Cl)cc2)CC1 (stereo not given)
inactive: inhibition [2] 21% | inhibition [3] -5% | outcome [5] | outcome [6] | outcome [7] | outcome [8]
active: growth inhibition [1] 98% | growth inhibition [4] 99%

CC(C)c1sc(N2CCN(C)CC2)nc1C(=O)NCCc1ccc(Br)cc1
active: growth inhibition [1] 60% | growth inhibition [4] 89%
inactive: inhibition [2] -1% | inhibition [3] -1% | outcome [5] | outcome [6] | outcome [7] | outcome [8]

O=c1cc(NC[C@H]2CCC[C@@H]2NCc2cc(Br)cc(Br)c2)[nH]c2ccccc12
inactive: growth inhibition [1] 45% | inhibition [2] 21% | inhibition [3] 2% | outcome [5] | outcome [6] | outcome [7] | outcome [8]
active: growth inhibition [4] 101%

COc1ccc(-c2nc(-c3ccc([N+](=O)[O-])cc3)no2)cc1OC
active: growth inhibition [4] 96%
inactive: growth inhibition [1] -5% | inhibition [2] 14% | inhibition [3] -1% | outcome [5] | outcome [6] | outcome [7] | outcome [8]

CC(C)C1C(O)=C(c2ccc3ccccc3c2)C(=O)N1Cc1cccc(F)c1 (stereo not given)
active: growth inhibition [1] 82% | growth inhibition [4] 97%
inactive: inhibition [2] 3% | inhibition [3] 3% | outcome [5] | outcome [6] | outcome [7] | outcome [8]

Cc1nn(C)c(C)c1CN(Cc1nc(-c2cccc(Oc3ccccc3)c2)oc1C)C1CC1
active: growth inhibition [1] 98% | growth inhibition [4] 101%
inactive: inhibition [2] 7% | inhibition [3] 0% | outcome [5] | outcome [6] | outcome [7] | outcome [8]

O=C1OC2(CN1CC1CCN(Cc3ccc(O)c(Cl)c3)CC1)c1ccccc1-c1ccccc12
inactive: inhibition [2] 32% | inhibition [3] 0% | outcome [5] | outcome [6] | outcome [7] | outcome [8]
active: growth inhibition [1] 96% | growth inhibition [4] 97%

CCCCOc1cc2c(cc1OCC)C(C=Cc1ccc(Cl)cc1Cl)=NCC2
inactive: inhibition [2] -2% | inhibition [3] -1% | outcome [5] | outcome [6] | outcome [7] | outcome [8]
active: growth inhibition [1] 95% | growth inhibition [4] 97%

CCn1cc2c3c(cc(C(=O)N[C@@H](Cc4ccccc4)[C@H](O)CNCc4cccc(OC)c4)cc31)N(C)S(=O)(=O)CC2
inactive: inhibition [2] -12% | inhibition [3] 0% | outcome [5] | outcome [6] | outcome [7] | outcome [8]
active: growth inhibition [1] 97% | growth inhibition [4] 99%

N#Cc1ccc(-c2ccc(C(=O)NC3CCN(CCN4CCc5c(cccc5C(F)(F)F)C4)CC3)cc2)cc1
inactive: inhibition [2] 40% | inhibition [3] -1% | outcome [5] | outcome [6] | outcome [7] | outcome [8]
active: growth inhibition [1] 51% | growth inhibition [4] 98%

CCOc1cc(CC)ccc1C1CCN(CCN2CCC(NC(=O)c3ccc(-c4ccc(C(C)=O)cc4)cc3)CC2)CC1
inactive: growth inhibition [1] 8% | inhibition [2] 25% | inhibition [3] -1% | outcome [5] | outcome [6] | outcome [7] | outcome [8]
active: growth inhibition [4] 100%

COc1ccc2nccc([C@@H](O)CN3CCC(NC(=O)c4ccc(Cl)c([N+](=O)[O-])c4)CC3)c2c1
inactive: growth inhibition [1] 43% | inhibition [2] 14% | inhibition [3] -1% | outcome [5] | outcome [6] | outcome [7] | outcome [8]
active: growth inhibition [4] 88%

O=C(NCCN1Cc2ccccc2C1=O)c1ccc(Oc2ccc(C(=O)NCCN3Cc4ccccc4C3=O)cc2)cc1
inactive: inhibition [2] 27% | inhibition [3] -1% | outcome [5] | outcome [6] | outcome [7] | outcome [8]
active: growth inhibition [1] 95% | growth inhibition [4] 99%

COc1ccc2nccc(N3CCC(NCCNCc4cc5c(cn4)OCCO5)C3)c2n1 (stereo not given)
active: growth inhibition [4] 99%
inactive: growth inhibition [1] 3% | inhibition [2] 8% | inhibition [3] -3% | outcome [5] | outcome [6] | outcome [7] | outcome [8]

COc1ccc(CN(C)CCCOc2ccc(NC(=O)C=Cc3ccc(C(C)(C)C)cc3)cc2)cc1OC
active: growth inhibition [1] 87% | growth inhibition [4] 101%
inactive: inhibition [2] 14% | inhibition [3] 2% | outcome [5] | outcome [6] | outcome [7] | outcome [8]

Nc1ccc2nc(C=Cc3ccccc3)[nH]c2c1
inactive: inhibition [2] 7% | inhibition [3] 1% | outcome [5] | outcome [6] | outcome [7] | outcome [8]
active: growth inhibition [1] 89% | growth inhibition [4] 92%

O=c1cc(NCc2ccccc2NCc2ccc(Cl)c(Cl)c2)[nH]c2ccccc12
inactive: inhibition [2] 10% | inhibition [3] 3% | outcome [5] | outcome [6] | outcome [7] | outcome [8]
active: growth inhibition [1] 98% | growth inhibition [4] 93%

COc1ccccc1CCNc1ncc(F)c(N[C@@H](Cc2ccccc2)C(=O)NCCc2ccccc2)n1
inactive: inhibition [2] 7% | inhibition [3] -2% | outcome [5] | outcome [6] | outcome [7] | outcome [8]
active: growth inhibition [1] 83% | growth inhibition [4] 90%
